Screening results (PubChem)
This is a sample that favours compounds with a hit; in the whole collection about 7.2% have one here.
Tau fil binding: qHTS Assay for Tau Filament Binding. actives 2% (n = 71,000). Microtubule-associated protein tau (Homo sapiens), P10636. Potency, µM (doses to about 57.1 µM). recombinant tau filaments, thioflavin S fluorescence, 15 h; filaments grown with octadecylsulfate alongside compound;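 also: actives lower thioflavin S fluorescence by blocking filaments or displacing dye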
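His-tagged recombinant human tau (exons 2, 3, 10; 1 uM final) fibrillized with 30 uM sodium octadecylsulfate, 15 h at 37 C, in pH 7.4 HEPES buffer with 10 uM thioflavine S and 5 mM DTT. Reduced ThS fluorescence (450/510 nm) marks activity.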
Luciferase inh: qHTS Assay for Inhibitors of Firefly Luciferase; purified firefly luciferase, luminescence, 8 min; Potency, µM (highest dose often 57.1 µM), most hits filed as inhibitors; actives 2.2% (n = 72,000); also: nearly all actives have a fitted effect of over 40% in size
Target sequence (P08659 whole entry, looked up): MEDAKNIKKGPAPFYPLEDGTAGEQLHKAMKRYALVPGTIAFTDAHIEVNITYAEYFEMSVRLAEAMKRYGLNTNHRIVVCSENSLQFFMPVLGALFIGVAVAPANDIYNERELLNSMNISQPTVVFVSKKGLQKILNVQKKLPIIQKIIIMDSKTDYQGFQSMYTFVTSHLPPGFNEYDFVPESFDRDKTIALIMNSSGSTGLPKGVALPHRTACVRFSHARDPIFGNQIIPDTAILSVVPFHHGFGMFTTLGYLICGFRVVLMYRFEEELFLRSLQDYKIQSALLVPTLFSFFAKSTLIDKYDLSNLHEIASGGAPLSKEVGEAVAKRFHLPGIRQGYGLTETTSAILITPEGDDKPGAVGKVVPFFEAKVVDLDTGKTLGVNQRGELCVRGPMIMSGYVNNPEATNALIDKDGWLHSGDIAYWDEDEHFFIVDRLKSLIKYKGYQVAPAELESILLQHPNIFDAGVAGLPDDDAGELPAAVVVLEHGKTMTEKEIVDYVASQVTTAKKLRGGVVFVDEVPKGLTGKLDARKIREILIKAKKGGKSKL
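Firefly luciferase (PKLight detection mix) with 10 uM ATP in pH 7.2 imidazole buffer (KCl, MgCl2, Tween 20, BSA). Compounds tested across a concentration series (qHTS). Luminescence read after 8 min at ambient temperature.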
PK Bst: Pyruvate Kinase | actives 1.2% (n = 51,000) | Potency, µM | purified pyruvate kinase, luminescence ATP production; ribose 5-phosphate activator present at AC10; in the data active = potency below about 11 µM; inconclusive = mostly about 12 µM to 25 µM;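 the screen sought inhibitors and activators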
TSHR ag: qHTS Assay for Agonists of the Thyroid Stimulating Hormone Receptor; Thyrotropin receptor (Homo sapiens), P16473; HEK293-CNG-TSHR cells (CNG channel as cAMP sensor), membrane potential dye, cAMP; Potency, µM (top dose mostly 57.1 µM), most hits filed as activators; actives 0.48% (n = 73,000); AID 926, 2007; active = well fitted activation curve with a large enough effect in the main read-out, with a control signal flat, not every such curve was filed as active; inconclusive = small, poorly fitted or top-dose-only effect, or a change in a side signal; inactive = no such curve, though single readings can be large or run the other way; reference of the percent scale not stated here;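 also: the control signal comes from parental cells without the receptor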
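HEK 293 cells stably expressing TSHR and a cAMP-gated CNG channel; parental CNG-only cells as counterscreen. Cells preloaded 60 min with membrane potential dye plus 100 uM RO 20-1724, then compound 30 min; fluorescence read at 590 nm.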
HEK293 cAMP ctrl: qHTS Assay for Agonists of the Thyroid Stimulating Hormone Receptor: Activators of Intracellular cAMP Concentrations in Parental HEK 293 | parental HEK293 CNG cAMP sensor, membrane potential fluorescence | Potency, µM (titrated, usually from 57.1 µM), actives largely listed as activators | actives 2.5% (n = 73,000); also: nearly all actives have a fitted effect of over 55% in size
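Parental HEK 293 cells stably expressing a cAMP-gated CNG channel were loaded with membrane potential dye containing 100 uM RO 20-1724 for 60 min. Compound added for 30 min; depolarization read as fluorescence intensity at 590 nm.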
ERK AVP inh: qHTS Assay for Inhibitors of the ERK Signaling Pathway using a Homogeneous Screening Assay | HEK293-V1b, vasopressin-stimulated pERK AlphaScreen | Potency, µM (series often up to 57.5 µM), hits mostly inhibitors | actives 0.99% (n = 72,000) | AID 995, 2007; also: nearly all actives have a fitted effect of over 55% in size
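qHTS, compounds titrated on V1b-expressing HEK293 cells. Preincubation 30 min at 37C, vasopressin 25 nM for 5 min, lysis 10 min, bead incubation 5 hr at room temperature.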
Each line names hits and unclear results; the compound was inactive in the other large screens; ! = not active in a repeat. Unless noted, calls follow the shape of the dose curve; as a rule, active = well fitted curve in the direction sought with a large enough effect; inconclusive = small, poorly fitted or top-dose-only effect, or another doubt; inactive = no such curve, though single readings can be large; an effect the other way counts as inactive or inconclusive.

COc1cccc(-n2nnc3c(=O)n(Cc4ccccc4F)cnc32)c1	TSHR ag inconclusive, HEK293 cAMP ctrl 25.1µM
CC(C)=CCC/C(C)=C/COc1c2ccoc2cc2oc(=O)ccc12	Tau fil binding inconclusive, TSHR ag inconclusive, HEK293 cAMP ctrl 13µM (no result: PK Bst, ERK AVP inh)
Cc1cc2cc(CN(Cc3ccc4c(c3)OCO4)C(=O)c3cnccn3)c3nnnn3c2cc1C	TSHR ag inconclusive, HEK293 cAMP ctrl 32µM
COc1ccc(-c2noc(-c3ccc(Cl)cc3)n2)cc1	Luciferase inh inconclusive, PK Bst 5.4
C[C@@H](C(=O)NCc1ccc(C(F)(F)F)nc1)[C@H]1C[C@]1(C)[C@H](NC(=O)OCc1ccccc1)c1ccccc1	TSHR ag inconclusive, HEK293 cAMP ctrl inconclusive (no result: Luciferase inh, PK Bst)
N#CC(C(=O)OCc1ccccc1)c1nc2ccccc2nc1N1CCOCC1 (stereo not given)	Tau fil binding 2µM, TSHR ag inconclusive, HEK293 cAMP ctrl inconclusive
CCCc1cc(C(=O)Nc2cccc(Cl)c2)no1	Luciferase inh 15.8µM (no result: PK Bst)
Cc1cc(N2CCN(c3ccccn3)CC2)n2c(nc3ccccc32)c1C#N	TSHR ag inconclusive, HEK293 cAMP ctrl 2µM
Cc1noc(C)c1C(=O)Nc1nc(C23CC4CC(CC(C4)C2)C3)cs1	ERK AVP inh 20µM
Cc1nc(NCc2ccccc2)[nH]c(=O)c1CCC(C)C	Tau fil binding 16µM, TSHR ag inconclusive, HEK293 cAMP ctrl inconclusive
O=c1c(-c2ccccc2)nc2cnc(N3CCNCC3)nc2n1C1CC1	none (no result: PK Bst)
CCN1CCN(C(=O)CS(=O)(=O)Cc2nc(-c3ccc(C)cc3)oc2C)CC1	none (no result: PK Bst)
COC(c1ccccc1Br)C(C)/C=C/CCO (stereo not given)	none (no result: Tau fil binding, Luciferase inh, PK Bst)
COC(=O)[C@@H]1C[C@H]1[C@@H](NC(=O)c1cc(C)on1)c1ccccc1	none (no result: Luciferase inh, PK Bst)
O=C(O)C(=O)/C=C(\O)c1ccc(Br)cc1	none (no result: PK Bst)
Cc1noc(C)c1-c1nc(NCCN2CCOCC2)c2ccccc2n1	none (no result: PK Bst)
COc1cccc(-c2noc(-c3cccnc3)n2)c1	Luciferase inh 13µM (no result: PK Bst)
Cc1cc(C)cc(OCc2nnc(SCC(=O)c3ccccc3)o2)c1	TSHR ag inconclusive, HEK293 cAMP ctrl inconclusive
O=C(COC(=O)Cc1cn2ccsc2n1)NC12CC3CC(CC(C3)C1)C2	ERK AVP inh inconclusive
Fc1ccc2[nH]c3c(N4CCN(c5ccccc5)CC4)ncnc3c2c1	ERK AVP inh 10µM
CN(C)[C@H]1C(=O)C(C(=O)NCN2CCCC2)=C(O)[C@]2(O)C(=O)C3=C(O)c4c(O)cccc4[C@@](C)(O)[C@H]3C[C@@H]12	none (no result: PK Bst)
Cc1nc2ccccc2c(=O)n1/N=C/c1cn(-c2ccccc2)nc1-c1cccs1	Luciferase inh 3.16µM, ERK AVP inh inconclusive (no result: PK Bst)
CC(=O)OC1CCC2(C)C3CCC4(C)C(CC5CCCCC54C(C)=O)C3CC(=O)[C@@]2(O)C1 (stereo not given in full)	none (no result: Tau fil binding, Luciferase inh, PK Bst, TSHR ag, HEK293 cAMP ctrl)
Cc1ccc2c(c1)N(CC(=O)NCC1COc3ccccc3O1)C(=O)CO2 (stereo not given)	TSHR ag inconclusive (no result: PK Bst, ERK AVP inh)
O=C(Nc1ccccc1)NC1(C(=O)NCc2ccc3c(c2)OCO3)CCCCC1	none
Nc1nc(SCc2ccccc2[N+](=O)[O-])c2[nH]cnc2n1	none (no result: PK Bst)
COc1ccc(Cn2nnnc2C(C(C)C)N2CCN(c3ccccc3OC)CC2)cc1 (stereo not given)	TSHR ag inconclusive, HEK293 cAMP ctrl 13µM
CCCCn1c(=NC(=O)c2cccnc2)c(C(=O)OCC)cc2c(=O)n3ccccc3nc21	none
COc1cccc(Cn2c(=O)c(-c3cccs3)nc3cncnc32)c1	Tau fil binding inconclusive, ERK AVP inh inconclusive (no result: PK Bst)
COc1ccc(/C=C\C(=O)Nc2ccccc2C(=O)O)cc1OC	Luciferase inh 31.6µM! (no result: PK Bst)
Cc1ccccc1-c1nnc2s/c(=C\c3ccc(N(C)C)cc3)c(=O)n12	none
CCOc1ccc(-n2c(Cc3ccccc3)nnc2SCc2c(C)noc2C)cc1	none (no result: PK Bst)
COc1ccccc1N1C(=O)N(C(C)=O)C2C1Nc1ccccc1N2C (stereo not given)	ERK AVP inh 25µM (no result: PK Bst)
Cc1ccc(-c2cnc(-c3ccncc3)o2)cc1	Luciferase inh 12.6µM (no result: PK Bst)
COc1ccc(C(=O)N2CCC[C@@]3(CCN(C(=O)Nc4ccccc4)C3)C2)cc1	TSHR ag inconclusive, HEK293 cAMP ctrl inconclusive (no result: PK Bst)
COC(=O)C1=C(C)NC(C)=C(C(=O)OC)C1c1cc2ccc(C)cc2[nH]c1=O	TSHR ag 16µM
CCOC(=O)c1c(C)n(OCc2ccccc2)c2ccc3nonc3c12	TSHR ag inconclusive, HEK293 cAMP ctrl 10µM (no result: PK Bst)
O=C(c1cnccn1)N1CCC[C@@]2(CCN(c3cccc(-c4ccccc4)c3)C2)C1	Tau fil binding inconclusive, TSHR ag inconclusive, HEK293 cAMP ctrl inconclusive, ERK AVP inh inconclusive (no result: PK Bst)
Cc1cc2nn(-c3cccc4ccccc34)nc2cc1N	Tau fil binding 7.9µM
COc1ccccc1N(C(=O)c1ccco1)C(C(=O)NC1CCCC1)c1cccnc1 (stereo not given)	TSHR ag inconclusive, HEK293 cAMP ctrl inconclusive
Oc1c(C=Nc2cccnc2)sc2ccccc12	Luciferase inh 13µM, PK Bst 11 (no result: Tau fil binding, TSHR ag, HEK293 cAMP ctrl, ERK AVP inh)
COc1ccc(Cl)c(N2CCN(CCCNC(=O)Nc3ccc(C)cc3)CC2)c1	Tau fil binding 16µM
c1cncc(-c2nc(NCc3cccs3)c3ccccc3n2)c1	TSHR ag 32µM (no result: PK Bst)
CCN1c2ccccc2-c2nc3ccccc3n2C1c1ccncc1 (stereo not given)	TSHR ag inconclusive, HEK293 cAMP ctrl 20µM
CN1CCN(c2ccc(C(=O)c3ccc(F)cc3)cc2)CC1	Luciferase inh 25µM (no result: PK Bst)
COc1ccc(-c2nc3nc(C)c(Cc4ccccc4)c(=O)n3[nH]2)cc1	none
Cc1cn([C@H]2C=C[C@H](CO)O2)c(=O)[nH]c1=O	none (no result: PK Bst, ERK AVP inh)
COc1ccc(CCNc2nc(-c3sc(N)nc3C)cs2)cc1OC	Tau fil binding 16µM, ERK AVP inh inconclusive (no result: PK Bst)
O=C(c1ccco1)N1CCN(S(=O)(=O)c2ccc(C3CCCCC3)cc2)CC1	TSHR ag inconclusive, HEK293 cAMP ctrl 25.1µM
O=S(=O)(N1CCCCC1)n1c(Cc2ccccc2)nc2ccccc21	TSHR ag inconclusive, HEK293 cAMP ctrl 32µM
